Results on 7 compounds are retold here after PubChem BioAssay (EPA / NIEHS).

Results filed as inconclusive are left out. The source made the active and inactive calls. How the source made its calls, unless noted: active means hit-call score of the fitted dose curve at least 0.9, where 1 is the maximum; inconclusive means response in the unintended direction; inactive means score below 0.9.

Assay [1] can be described thus: TOX21_p53_BLA_p2_viability: Viability Assessment in the Tox21 HCT-116 p53 Agonism Beta-lactamase Assay, Phase 2 (AID 2283591).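 Further: actives lower the ATP signal meaning cytotoxicity.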 Summed up: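 HCT116 p53-bla cells, 4000/well, dosed after 5 h plating (217-fold dilution of DMSO stocks) and incubated 16 h at 37C. Viability taken as cellular ATP by CellTiter-Glo luminescence after 30 min RT; signal loss marks cytotoxicity.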

A short description of assay [2]: TOX21_p53_BLA_p3_viability: Viability Assessment in the Tox21 HCT-116 p53 Agonism Beta-lactamase Assay, Phase 3 (AID 2283593).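 Further: cells exposed to compound for 16 h before reading.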 The method in brief:
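HCT116 cells, 4000/well, dosed 5 h after plating by pin transfer (217-fold dilution from DMSO stock) and incubated 16 h at 37C, 5% CO2. Viability read as ATP luminescence with CellTiter-Glo after 30 min at room temperature.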

The target of assay [3] is Cellular tumor antigen p53 (Homo sapiens) (UniProt P04637). Briefly: TOX21_p53_BLA_p3_ratio: Tox21 HCT-116 p53 Agonism Beta-lactamase Assay, Ratio, Phase 3 (AID 2283596). Summed up:
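Cells were seeded at 4000/well, rested 5 h at 37C, then dosed with DMSO compound solutions (217-fold dilution) for 16 h. CCF4-AM substrate was loaded for 2 h at room temperature, and the 460/530 nm emission ratio was fitted for gain of signal versus DMSO.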

Assay [4] in a line: TOX21_p53_BLA_p4_viability: Viability Assessment in the Tox21 HCT-116 p53 Agonism Beta-lactamase Assay, Phase 4 (AID 2283597).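 Further: hits lower the luminescence signal meaning cytotoxicity.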 The method in brief: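 4000 HCT116 cells per well; 5 h attachment; compounds from DMSO, 217-fold dilution; 16 h at 37C. Then CCF4-AM, 2 h RT, followed by CellTiter-Glo, 30 min RT, luminescence. Decrease = cytotoxicity.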
The nature of assay [5]: TOX21_p53_BLA_p5_viability: Viability Assessment in the Tox21 HCT-116 p53 Agonism Beta-lactamase Assay, Phase 5 (AID 2283600). The method in brief:
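Decreased CellTiter-Glo luminescence denotes lost viability. Exposure: 16 h at 37C, 5% CO2, with compounds from DMSO stocks diluted 217-fold in wells of 4000 cells.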

Assay [6] addresses Cellular tumor antigen p53 (Homo sapiens) (UniProt P04637). The assay can be described thus: TOX21_p53_BLA_p4_ratio: Tox21 HCT-116 p53 Agonism Beta-lactamase Assay, Ratio, Phase 4 (AID 2283601). The method in brief: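 HCT-116 p53 beta-lactamase reporter cells (4000/well) preincubated 5 h, then compound (217-fold dilution of DMSO stock) for 16 h at 37C. CCF4-AM substrate added 2 h at room temperature; 460/530 nm emission ratio fitted upward versus DMSO.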

The target is the same in assay [7]. The assay can be described thus: TOX21_p53_BLA_p5_ratio: Tox21 HCT-116 p53 Agonism Beta-lactamase Assay, Ratio, Phase 5 (AID 2283599). Summed up:
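HCT-116 p53-bla cells (4000/well) plated 5 h, dosed with compound (217-fold DMSO dilution) for 16 h at 37 C; CCF4-AM substrate 2 h at room temperature. Activity is the 460/530 nm emission ratio (405 nm excitation), fitted in gain-of-signal direction versus DMSO.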

The nature of assay [8]: CEETOX_H295R_MTT_cell_viability: Viability Assessment in the CeeTox HT-H295R MTT Assay (AID 2283718; active means hit-call score of the fitted dose curve at least 0.9, where 1 is the maximum; inactive means score below 0.9). The method in brief:
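Human H295R adrenal cells, prestimulated 48 h with 10 uM forskolin, were exposed 48 h to chemicals in 0.1% DMSO. Viability was measured in the same wells by MTT (0.5 mg/ml, 4 h, 37 C), absorbance 570/650 nm, as percent of controls.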

Assay [9] in a line: CEETOX_H295R_11DCORT_noMTC: CeeTox H295R High-throughput Steroidogenesis Assay for 11-Deoxycortisol (11DCORT), maximum tolerated concentration (MTC) filtered results only (AID 2283911; active means hit-call score of the fitted dose curve at least 0.9, where 1 is the maximum; inactive means score below 0.9). The settings on record: actives raise or lower the signal. The method in brief: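 H295R cells were prestimulated 48 h with 10 uM forskolin, then exposed 48 h to chemical (0.1% DMSO final). 11-Deoxycortisol in the medium was measured by MTBE extraction and HPLC-MS/MS, with bidirectional fitting versus DMSO and no MTC filtering of concentrations.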

Assay [10] can be described thus: CEETOX_H295R_OHPREG_noMTC: CeeTox H295R High-throughput Steroidogenesis Assay for OH-Pregnenolone (OHPREG), maximum tolerated concentration (MTC) filtered results only (AID 2283912; active means hit-call score of the fitted dose curve at least 0.9, where 1 is the maximum; inactive means score below 0.9). The settings on record: actives raise or lower the signal. Summed up:
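H295R; 10 uM forskolin 48 h pre-stim; test cpd in DMSO (0.1% final) 48 h; media MTBE-extracted, HPLC-MS/MS for OH-pregnenolone; bidirectional fit vs DMSO; no MTC (MTT) filtering.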

Assay [11] in a line: CEETOX_H295R_OHPROG_noMTC: CeeTox H295R High-throughput Steroidogenesis Assay for OH-Progesterone (OHPROG), maximum tolerated concentration (MTC) filtered results only (AID 2283914; active means hit-call score of the fitted dose curve at least 0.9, where 1 is the maximum; inactive means score below 0.9). The settings on record: actives raise or lower the signal. Summed up: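 Medium hormone measured by reverse-phase C18 HPLC with positive electrospray MS/MS after MTBE liquid-liquid extraction. Cells had 48 h forskolin (10 uM) prestimulation, then 48 h chemical dosing. Gain or loss of signal fitted relative to DMSO baseline.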

Assay [12] is described as follows: CEETOX_H295R_CORTISOL_noMTC: CeeTox H295R High-throughput Steroidogenesis Assay for Cortisol, maximum tolerated concentration (MTC) filtered results only (AID 2283916; active means hit-call score of the fitted dose curve at least 0.9, where 1 is the maximum; inactive means score below 0.9). The settings on record: actives raise or lower the signal. The method in brief:
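H295R human adrenal cells prestimulated 48 h with 10 uM forskolin, then exposed 48 h to chemical in 0.1% DMSO; cortisol in medium quantified by HPLC-MS/MS; bidirectional fit vs DMSO baseline, concentrations not MTT-filtered for MTC.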

A short description of assay [13]: CEETOX_H295R_CORTIC_noMTC: CeeTox H295R High-throughput Steroidogenesis Assay for Corticosterone (CORTIC), maximum tolerated concentration (MTC) filtered results only (AID 2283917; active means hit-call score of the fitted dose curve at least 0.9, where 1 is the maximum; inactive means score below 0.9). The settings on record: actives raise or lower the signal. Summed up:
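Corticosterone secreted into the medium was measured by reverse-phase C18 HPLC with tandem MS after MTBE extraction. Cells (H295R) had 48 h forskolin (10 uM) stimulation before 48 h chemical exposure; gain or loss of signal was fitted relative to DMSO.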

A short description of assay [14]: CEETOX_H295R_DOC_noMTC: CeeTox H295R High-throughput Steroidogenesis Assay for DOC, maximum tolerated concentration (MTC) filtered results only (AID 2283918; active means hit-call score of the fitted dose curve at least 0.9, where 1 is the maximum; inactive means score below 0.9). The settings on record: actives raise or lower the signal. The method in brief:
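H295R cells prestimulated 48 h with 10 uM forskolin, then exposed 48 h to chemical in 0.1% DMSO. 11-Deoxycorticosterone in medium measured by MTBE extraction and HPLC-MS/MS; bidirectional fit vs DMSO, no MTC filter.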

Assay [15] in a line: CEETOX_H295R_PROG_noMTC: CeeTox H295R High-throughput Steroidogenesis Assay for Progesterone (PROG), maximum tolerated concentration (MTC) filtered results only (AID 2283920; active means hit-call score of the fitted dose curve at least 0.9, where 1 is the maximum; inactive means score below 0.9). The settings on record: actives raise or lower the signal. The method in brief:
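Readout: medium progesterone by MTBE extraction, reverse-phase C18 HPLC, ESI-positive MS/MS. Human H295R cells, 10 uM forskolin pretreatment 48 h, chemical 48 h in 0.1% DMSO. Gain or loss fitted against DMSO baseline.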

A short description of assay [16]: CCTE_Harrill_HTTr_Viability_MCF7: CCTE's 6-hour Cell Viability Assessment for the High-Throughput Transcriptomics (HTTr) Platform, in MCF-7 cells cultured in DMEM + 10% fetal bovine serum, Harrill Lab (AID 2284010; active means hit-call score of the fitted dose curve at least 0.9, where 1 is the maximum; inactive means score below 0.9). Summed up:
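Eight-point concentration series, six-hour exposure. Propidium iodide exclusion imaged to assess membrane integrity as a cytotoxicity readout; bidirectional fitting was done with DMSO as negative control and activity baseline.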

A short description of assay [17]: CCTE_Harrill_HTTr_Apoptosis_MCF7: CCTE's 6-hour Apoptosis Assessment for the High-Throughput Transcriptomics (HTTr) Platform, in MCF-7 cells cultured in DMEM + 10% fetal bovine serum, Harrill Lab (AID 2284011; active means hit-call score of the fitted dose curve at least 0.9, where 1 is the maximum; inactive means score below 0.9). Summed up:
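MCF-7 cells in DMEM + 10% FBS exposed 6 h to chemicals over an eight-point dilution series. Caspase-3/7 activation imaged by high-content CellEvent Green staining; fitted bidirectionally versus DMSO.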

Chain of Cellular tumor antigen p53 (Homo sapiens) (P04637 whole entry, looked up): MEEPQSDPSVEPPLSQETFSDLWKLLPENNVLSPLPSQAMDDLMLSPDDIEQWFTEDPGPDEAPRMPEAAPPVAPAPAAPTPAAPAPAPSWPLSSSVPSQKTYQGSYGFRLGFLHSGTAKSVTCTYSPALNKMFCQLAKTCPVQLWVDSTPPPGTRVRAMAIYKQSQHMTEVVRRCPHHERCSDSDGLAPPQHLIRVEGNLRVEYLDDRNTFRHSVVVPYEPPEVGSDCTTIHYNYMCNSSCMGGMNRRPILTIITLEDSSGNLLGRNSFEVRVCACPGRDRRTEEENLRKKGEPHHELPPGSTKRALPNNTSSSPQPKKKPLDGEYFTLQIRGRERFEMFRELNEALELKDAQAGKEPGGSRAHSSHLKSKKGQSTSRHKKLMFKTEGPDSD

As for `CC(C)OC(=O)c1cc2c(OCC(O)CNC(C)(C)C)cccc2[nH]1` (stereo not drawn), the compound was classed as inactive in [1], in [2], in assay [3], in assay [4] and in assay [5].

Turning to `COc1ccccc1OCC(O)CN1CCN(CC(=O)Nc2c(C)cccc2C)CC1` (stereo not drawn), the compound was called inactive in assay [1], in assay [2], in assay [3], in [4] and in [6].

For `COc1ccc(CCN(C)CCCC(C#N)(c2cc(OC)c(OC)c(OC)c2)C(C)C)cc1OC` (stereo not drawn), the compound was called inactive in assay [1], in assay [2], in assay [3], in [4], in [5] and in assay [6].

A word on the AC50: it is the midpoint of the concentration-response curve, whichever way the signal moves. Consider `CC(=O)Oc1ccc([N+](=O)[O-])cc1CCl`, for which the compound was called inactive in [1], in assay [2] and in assay [7]. Besides, the AC50 in assay [3] is 73.1 µM (active).

Consider `OC(CCN1CCCCC1)(c1ccccc1)C1CC2C=CC1C2` (stereo not drawn), for which the call in assay [1], in assay [2], in [3], in assay [4] and in assay [5] was inactive.

For `CC(=O)c1ccc2c(c1)N(CCCN1CCC(CCO)CC1)c1ccccc1S2`, the result in [1], in [2], in [3], in assay [4], in [7] and in assay [5] was inactive. Also, the outcome in assay [6] was inactive.

Consider `CC(C)(C(=O)c1cccnc1)c1cccnc1`, for which the compound was classed as inactive in [1], in assay [2], in assay [3], in assay [4], in assay [7] and in [6]. Also, the call in assay [8], in assay [14], in assay [15], in [16] and in assay [17] was inactive. Moreover, the AC50 in assay [9] was 35.3 µM (active); in assay [10] it was 36.9 µM (active); in assay [11], 29.1 µM (active); in [12], 1.56 µM (active); in [13], 0.13 µM (active).
